Assay results as given in PubChem BioAssay AID1008 (NMMLSC, 2008).
Out of some 190,000 compounds screened, about 240 (0.13%) were called active. Many of the other results were omitted from the sample, so actives are more common in it than they were. Unmarked numbers belong to inactive results. Cut-off read from the data, not from the text of the source: active = inhibition above about 40%.

Target: Bcl-2-related protein A1 (Homo sapiens) (UniProt Q16548)
Assay: inhibitors of Bim binding to Bfl-1, primary screen, biochemical, multiplexed, bead-based flow cytometry (AID 1008);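 note: 0% = wells without compound plus tracer and 100% = blocker peptide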
Conditions: Bim-Bfl-1 binding inhibition, at 10 µM, hits give high values

Sequence of Bcl-2-related protein A1 (Homo sapiens) (Q16548 whole entry, looked up): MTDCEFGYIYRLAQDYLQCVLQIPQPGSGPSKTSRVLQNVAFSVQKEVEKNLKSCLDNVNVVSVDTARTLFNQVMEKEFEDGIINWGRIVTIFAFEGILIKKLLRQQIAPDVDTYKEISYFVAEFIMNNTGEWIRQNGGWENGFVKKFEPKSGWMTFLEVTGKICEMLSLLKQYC

Compound | inhibition [%]
Cc1cccc(Cn2cnc3c(N)c(C)c(C)cc32)c1 | -4
O=C1N/C(=C/c2cccn2-c2ccccc2)C(=O)N1c1cccc(Cl)c1 | -2
COC(=O)COc1ccc(C2NC(=O)NC(C)=C2C(=O)NCc2ccccc2)cc1OC (configuration not stated) | -9
COc1ccc(NC(=O)Nc2ccc3nsnc3c2)cc1 | -1
O=C(COC(=O)/C(=C/c1cccs1)c1cccs1)NCc1ccccc1Cl | 0
N=c1c2c3c(sc2ncn1N)CCCC3 | -7
CCc1ccc(NC(=O)C(=O)N/N=C(\C)CC(=O)NCCOC)cc1 | -3
COc1ccc(CNC(=O)COC(=O)/C=C/c2ccc(S(=O)(=O)N3CCOCC3)cc2)cc1 | -3
COc1ccc(C(=O)CSc2nnnn2C)c(OC)c1 | -5
CC(C)CN(C(=O)CN1CCN(S(=O)(=O)c2ccccc2)CC1)c1c(N)n(CC(C)C)c(=O)[nH]c1=O | -2
Cc1cc(Cl)c(S(=O)(=O)NCCC(=O)O)cc1OCC(N)=O | -15
COc1cc(NC(=S)NCCSc2ccc(C)cc2)cc(OC)c1 | -1
Nc1nc(CC(=O)CSc2ccc(Cl)cc2)nc(Nc2ccc(F)cc2)n1 | -12
CCc1nnc(NC(=O)/C=C/c2ccc(C)o2)s1 | -1
CCO[C@H]1OC(C(=O)N2CCOCC2)=C[C@@H](c2ccc3c(c2)OCO3)[C@@H]1CCCO | -4
C=CCN(CC=C)C(=O)COC(=O)c1n[nH]c2ccccc12 | -7
CCOC(=O)CNC(=O)/C(=C\c1ccc(F)cc1)NC(=O)c1ccccc1 | -7
Clc1ccc(CSc2nnc(/C=C/c3ccccc3)o2)c(Cl)c1 | -12
O=C(C1CCCO1)N1CCN(C(=S)NC2CC2)CC1 (configuration not stated) | -4

Compound | inhibition [%]
COc1cccc(NC(=O)Cn2c3ccccc3c3nc4n(c(=O)c32)CCS4)c1 | 2
COc1cccc(C(O)Cc2nc3ccccc3n2C)c1OC (configuration not stated) | -3
C/C(=N\NC(=O)c1cc2c(s1)CCC(C)C2)c1cccnc1 (configuration not stated) | 0
CCCCNC(=S)N/N=C1\CCCCc2ccccc21 | 0
CC(OC(=O)c1ccccc1OCc1ccc(Cl)cc1)C(N)=O (configuration not stated) | -4
CCOC(=O)N1CCC(NC(=O)C(NS(=O)(=O)c2ccc3c(c2)CCN3C(=O)CC)C(C)C)CC1 (configuration not stated) | -4
CCOC(=O)CSC1=N/C(=C/c2ccc(-n3cncn3)cc2)C(=O)N1C(C)=O | -5
Cc1[nH]c2ccccc2c1SCC(=O)Nc1nccs1 | -5
COC(=O)Cn1cc(/C=C/[N+](=O)[O-])c2ccccc21 | 4
COc1cc2sc(C)nc2cc1C | 2
Cc1ccc(SCCC(=O)NCc2ccccn2)cc1 | 4
CCn1c(=S)[nH]c2sc3c(c2c1=O)CCCCC3 | 3
CCOC(=O)Cc1csc(NC(=O)COc2ccc3c(C)cc(=O)oc3c2)n1 | -4
CN(C)S(=O)(=O)N1CCN(c2ccc([N+](=O)[O-])cc2)CC1 | 0
Cc1cc(C(=O)NNC(=O)c2cccc(S(=O)(=O)N3CCOCC3)c2)c2ccccc2n1 | -6
COc1ccc(OC)c2[nH]c(=O)c(CCNC(=O)C(=O)c3c[nH]c4ccccc34)cc12 | -9
O=C(CCN1C(=O)c2ccncc2C1=O)Nc1cc(F)ccc1F | -8
C=CCOC(=O)C1=C(C)N=C2SCCC(=O)N2C1/C=C/c1ccccc1OC (configuration not stated) | -9
CCCOC(=O)c1c(NC(=O)c2cnn3c2NC(c2ccccc2)CC3C(F)(F)F)sc2c1CCCC2 (configuration not stated) | -18

Compound | inhibition [%]
O=C(NNC(=O)C1C2CCC(C2)C1C(=O)O)c1ccc(Cl)cc1 (configuration not stated) | -8
CC(=O)Nc1ccc(NC(=O)COc2ccc(S(=O)(=O)NC(C)c3ccccc3)cc2)cc1 (configuration not stated) | -5
CCCCCN(C(=O)NC(=O)Nc1cccc(C)c1C)S(C)(=O)=O | -7
Cc1ccc(C2CCN(C(=S)Nc3cccc(Cl)c3)C2)cc1 (configuration not stated) | -4
N#C/C(=C(\O)C(F)(F)F)c1nnc2n1CCCCC2 | -5
O=C(O)CCS(=O)(=O)c1ccc(-c2ccccc2)cc1 | 0
Cc1csc(Nc2ccc(Cl)cc2)[n+]1-c1ccc(Cl)cc1 | 5
C=CCOCCN(C)C1=NS(=O)(=O)c2ccccc21 | -4
CN(c1ccc2nc3ccccc3c(=O)n2n1)C1CCCCC1 | -3
CC1CCCN(S(=O)(=O)c2ccc(N(C(=O)c3cnccn3)C(C(=O)NC3CCCCC3)c3cccs3)cc2)C1 (configuration not stated) | -2
CCN(CC)S(=O)(=O)c1ccc(Cl)c(C(=O)NC(C)C(c2cccs2)N2CCCC2)c1 (configuration not stated) | -5
CN1CCN(S(=O)(=O)c2cccc(C(=O)N3CCc4ccccc43)c2)CC1 | 1
OC1CCCN(c2ncnc3c2nnn3Cc2c(F)cccc2Cl)C1 (configuration not stated) | 4
COc1cc(OC)cc(-c2nnc(N(C)C(=O)c3ccncc3)s2)c1 | -10
C/C(=N\NC(=O)COc1c(C)cccc1C)c1cccs1 | -7
CCO[C@H]1OC(C(=O)N2CCCCCCC2)=C[C@@H](c2ccc(C(F)(F)F)cc2)[C@@H]1CCCO | -7
Cc1ccccc1NC(=O)CN1C(=O)N/C(=C\c2cccn2-c2cccc(C(=O)O)c2)C1=O | -3
CCc1cccc(CC)c1NC(=S)NCc1ccc2[nH]c(C)cc2c1 | -2
CC(/C=N/NC(=O)c1ccncc1)=C\c1ccco1 | -1
